SW480 rereplic – induces DNA re-replication in SW480 colon adenocarcinoma cells | SW480 DNA re-replication, Hoechst DNA content imaging, 48 h | Potency, µM (doses to about 46.1 µM), actives largely listed as activators | hit rate 1.8% among 340,000 | AID 624297; note: nearly all actives have a fitted effect of over 55% in size
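250 cells/well; 23 nL cpd via pin tool; 48 hr, 37 C, 5% CO2; Hoechst 40 min; imager read of total nuclear intensity, ex 405/em 500-530 nm.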
MCF10A rereplic – DNA re-replication induction in MCF 10a cells; Potency, µM (top dose mostly 46.1 µM), actives largely listed as activators; MCF 10A DNA re-replication, Hoechst nuclear intensity, 48 h; hit rate 2.9% among 350,000; note: nearly all actives have a fitted effect of over 50% in size
RGS4 inhibitor – inhibitors of human regulator of G protein signaling 4; Transcreener GDP fluorescence polarization, RGS4-accelerated GTP hydrolysis; P49798; Potency, µM (series often up to 114 µM), actives largely listed as inhibitors; hit rate 0.039% among 390,000; note: nearly all actives have a fitted effect of over 75% in size
Target sequence (P49798 whole entry, looked up): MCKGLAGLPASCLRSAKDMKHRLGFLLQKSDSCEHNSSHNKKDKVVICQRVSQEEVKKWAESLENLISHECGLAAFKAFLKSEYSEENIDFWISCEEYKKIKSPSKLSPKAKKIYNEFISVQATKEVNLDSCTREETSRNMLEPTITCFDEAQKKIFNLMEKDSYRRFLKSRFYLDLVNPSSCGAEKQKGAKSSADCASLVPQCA
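MLSMR compounds (23 nl, pin-transferred) preincubated 10 min at room temperature with a 500nM (2x) first reagent, then RGS4 at 900nM (2x) plus Transcreener GDP mix added; fluorescence polarization (620/688 nm) read before and after 90 min at 30 °C.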
KB-V1 cytotox – kills drug-selected multidrug resistant KB-V1 cells; Potency, µM (highest dose often 46.1 µM), most hits filed as cytotoxic; hit rate 3.4% among 400,000; KB-V1 MDR cells viability, CellTiter-Glo, 72 h; note: nearly all actives have a fitted effect of over 60% in size
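qHTS viability screen in drug-selected KB-V1 MDR cells: 72 h compound treatment at 37 degrees C, ATP luminescence end point.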
KB-3-1 cytotox – kills parental KB-3-1 adenocarcinoma cells. hit rate 1.4% among 400,000. AID 1347075. KB-3-1 viability, CellTiter-Glo ATP luminescence, 72 h. Potency, µM (highest dose often 46.1 µM), hits mostly cytotoxic; note: nearly all actives have a fitted effect of over 60% in size
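Viability of parental KB-3-1 cells, measured by CellTiter-Glo luminescence, followed a 72 h incubation at 37 °C with pinned compounds in phenol-red-free DMEM containing 10% FBS.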
PTAP TSG101 blk – blocks PTAP/TSG101 interaction to inhibit HIV-1 budding. Fluorescence polarization, FITC-PTAP peptide / Tsg101 binding. Potency, µM (top dose mostly 115 µM), most hits filed as inhibitors. 340,000 tested, under 10 active; active = well fitted inhibition curve with a large enough effect in the main read-out, with a control signal flat, not every such curve was filed as active; inconclusive = small, poorly fitted or top-dose-only effect, or effect the other way, or a change in a side signal; inactive = no such curve, though single readings can be large or run the other way
Target sequence (Q99816 whole entry, looked up): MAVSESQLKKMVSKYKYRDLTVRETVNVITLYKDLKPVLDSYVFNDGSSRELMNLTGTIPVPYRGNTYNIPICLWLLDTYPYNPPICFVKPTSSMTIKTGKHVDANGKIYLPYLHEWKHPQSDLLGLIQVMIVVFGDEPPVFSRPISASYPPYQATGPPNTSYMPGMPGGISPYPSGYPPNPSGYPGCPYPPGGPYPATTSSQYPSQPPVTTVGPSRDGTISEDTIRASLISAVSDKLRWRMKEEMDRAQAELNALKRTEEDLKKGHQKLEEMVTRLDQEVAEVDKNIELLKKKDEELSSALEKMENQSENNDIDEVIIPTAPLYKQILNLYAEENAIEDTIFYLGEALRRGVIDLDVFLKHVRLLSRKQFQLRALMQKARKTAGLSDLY
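FP read-out: FITC-PTAP peptide, 50 nM final, binding Tsg101 binding domain, 10 uM final; 20 min, r.t.; 10 mM HEPES pH 7.5, 0.15 M NaCl, 0.01% Tween 20, 3 mM EDTA, 0.1 mM TCEP.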
Numbers stand for hits; 0 = inactive; ? = inconclusive; - = no result given; ! = a repeat was not active. Hits are enriched below; roughly 6.6% of the tested compounds scored in any of these assays. Unless noted, calls come from the whole dose curve; as a rule, active = well fitted curve in the direction sought with a large enough effect; inconclusive = small, poorly fitted or top-dose-only effect, or another doubt; inactive = no such curve, though single readings can be large; an effect the other way counts as inactive or inconclusive.

SMILES	SW480 rereplic	MCF10A rereplic	RGS4 inhibitor	KB-V1 cytotox	KB-3-1 cytotox	PTAP TSG101 blk
O=C1CSC(=Nc2cccc(Cl)c2Cl)N1Cc1cccnc1	0	0	0	16µM	0	0
O=C(Nc1ccccc1)c1cnc(-c2ccccc2)nc1-c1ccccc1	13µM	?	0	10µM	0	0
CC(=O)Nc1cc[n+](CC(=O)c2ccc(Cl)cc2)cc1	0	0	0	?	0	0
CCOC(=O)c1cnc2c(ccc3ccccc32)c1Nc1ccc(C(C)=O)cc1	-	-	0	16µM	?	-
O=C(c1cccc(C(F)(F)F)c1)N1CCC(O)(CS(=O)(=O)Cc2ccccc2)CC1	0	0	0	0	0	0
Cc1ccc2nc(SCc3nc(-c4ccc(Cl)cc4)no3)[nH]c2c1	-	-	0	0	0	-
COc1cc(C2C3=C(COC3=O)OC(C)(C)Oc3cc4c(cc32)OCO4)cc(OC)c1OC (configuration not stated)	1.2µM	1.2µM	0	3.7µM	0.73µM	0
CCOC(=O)CSc1nc2c(sc(=S)n2-c2ccccc2OC)c(=O)n1Cc1ccco1	0	0	0	9.2µM	0	0
O=C(c1cnc(N2CCN(c3ncccn3)CC2)c2ccccc12)N1CCN(c2ccccn2)CC1	0	?	0	21µM	0	0
Cc1cc(C)c2c(N)c3cccc(C)c3nc2n1	16µM	21µM	0	8.2µM	7.3µM	0
CCCCC(CC)Cn1c(Oc2ccccc2)nc2c1c(=O)n(C)c(=O)n2C (configuration not stated)	-	-	0	0	0	-
Cc1cc(-c2ccccc2)nc(N/N=C/c2ccccc2)n1	0	0	0	0	0	0
O=C(c1ccco1)N1CCN(CC(=O)N2CCCc3c2c(=O)oc2ccc(O)cc32)CC1	0	0	0	0	0	0
Cc1cc(C)c2c(=O)cc(C(=O)Nc3ccc(C)c(Cl)c3)oc2c1	-	-	0	0	0	-
O=C(O)c1ccc(CN2C(=O)c3cccc4c([N+](=O)[O-])ccc(c34)C2=O)cc1	5.8µM	5.8µM	0	?	?	?
CCCCNC(=O)CSc1nnc(C)c2c(C)n(-c3ccccc3)nc12	-	-	0	0	0	-
O=S(=O)(Nc1cc(Br)cc2cccnc12)c1ccccc1	-	-	0	-	-	-
Cc1ccc(-n2ncc(C(=O)Nc3ccc4c(c3)OCCO4)c2C2CCN(C(=O)OC(C)(C)C)CC2)cc1C	-	-	0	0	0	-
NC(=O)COc1cc2oc(=O)c3c(c2cc1Cl)CCCC3	0	0	0	8.2µM	0	0
COc1cccc2c1OC[C@@H](CO)[C@H]2N(C)C(=O)Nc1ccc(Cl)cc1Cl	0	0	0	3.3µM	23µM	0
Cc1ccc(Cl)cc1N1CCN(C(=O)CCCCCn2c(=O)[nH]c3ccccc3c2=O)CC1	-	-	0	0	0	-
COc1ccc(-c2cn3cc(C)ccc3n2)cc1OC	0	0	0	6.51µM	0	0
O=C1CCCN1c1ccc(S(=O)(=O)N2CCN(c3ccccc3)CC2)cc1	0	0	0	0	0	0
COc1cccc(-c2nc(SCC(=O)NC3CCCC3)c(-c3ccccc3)[nH]2)c1	-	-	0	0	0	-
CCOC(=O)c1cc(C#N)c(N2CCN(C(=O)c3ccccc3)CC2)nc1C(F)(F)F	14.6µM	0	0	20.6µM	0	0
SMILES	SW480 rereplic	MCF10A rereplic	RGS4 inhibitor	KB-V1 cytotox	KB-3-1 cytotox	PTAP TSG101 blk
COc1ccc(/C=N/NC(=S)Nc2ccccc2[N+](=O)[O-])cc1O	?	?	0	11.6µM	?	0
CCOC(=O)C1=C(C)N=c2s/c(=C\c3ccc(O)c([N+](=O)[O-])c3)c(=O)n2C1c1ccccc1OC (configuration not stated)	0	?	0	?	?	0
COC(=O)c1sccc1NS(=O)(=O)c1ccc(OC)cc1	?	0	0	18µM	0	0
CSc1cccc(Nc2cc(C(=O)NCCCN(Cc3ccccc3)C(C)C)c3ccccc3n2)c1	-	-	0	16.4µM	0	-
N#C/C(=C\Nc1ccc2cn[nH]c2c1)c1nc(-c2ccccc2)cs1	0	16µM	0	0	0	0
CN(C)c1ccc(C(=C2C=CC(=[N+](C)C)C=C2)c2c(O)c(S(=O)(=O)[O-])cc3cc(S(=O)(=O)O)ccc23)cc1	0	0	-	0	?	-
O=C(c1cccc(C(F)(F)F)c1)N1CCC(O)(CS(=O)(=O)Cc2ccc(Cl)cc2)CC1	0	0	0	11.6µM	0	0
COc1ccc(CNC(=S)N2CCN(Cc3ccccc3)CC2)cc1	?	0	0	16µM	0	0
COc1ccccc1NC1=C(Cl)C(=O)OC1OC(=O)c1ccco1 (configuration not stated)	?	?	0	0	0	0
CN(C)c1cc[n+](CC(=O)Nc2ccc(Oc3ccccc3)cc2)cc1	0	?	0	?	16µM	0
O=C(NCC(c1ccco1)N1CCN(c2ccc(F)cc2)CC1)C(=O)NC1CCCC1 (configuration not stated)	0	0	0	0	0	0
Cc1cccc(NC(=S)N=Nc2c(O)[nH]c3ccccc23)c1	?	6.5µM	0	0	0	0
Cc1ccc(NC(=O)c2cc(-c3ccccc3)nn2-c2ccccc2)cc1	0	21µM	0	21µM	?	0
CCCCn1c(=NC(=O)c2c(-c3c(F)cccc3Cl)noc2C)c(C(=O)OCC)cc2c(=O)n3ccccc3nc21	-	-	0	0	0	-
Cc1cc(C)n2nc(SCC3COc4ccccc4O3)nc2n1 (configuration not stated)	0	0	0	23.1µM	0	0
Cc1cnn(CCC(=O)NNC(=S)Nc2cccc(Cl)c2)c1	6.51µM	0	0	0	0	0
Cn1c(O)c(N=NC(=O)C2COc3ccccc3O2)c2ccccc21 (configuration not stated)	0	0	0	0	0	0
C=CCS(=O)(=O)c1nc2ccccc2s1	?	7.3µM	0	23µM	?	0
O=C(/C=C/c1ccccc1)NC(=S)Nc1ccc(N2CCOCC2)c(Cl)c1	?	0	0	0	0	0
CC(=O)C1=NN(c2ccccc2)C2(S1)S/C(=C\c1ccccc1)C(=O)N2c1ccccc1 (configuration not stated)	5.2µM	?	0	0	0	0
Cc1cc(Cl)nc2nc(Cl)ccc12	-	-	-	0	0	-
C[C@H]1O[C@@H](O[C@H]2[C@@H](O)C[C@H](O[C@H]3[C@@H](O)C[C@H](O[C@H]4CC[C@@]5(C)[C@H](CC[C@@H]6[C@@H]5C[C@@H](O)[C@]5(C)[C@@H](C7=CC(=O)OC7)CC[C@]65O)C4)O[C@@H]3C)O[C@@H]2C)C[C@H](O)[C@@H]1O	0.41µM	?	1.7µM!	0.41µM	0.18µM	0
O=C(COC(=O)c1ccccc1[N+](=O)[O-])NNC(=O)c1cccs1	0	0	0	0	0	-
Cc1noc(C)c1S(=O)(=O)NCCc1csc2nc(-c3ccc(F)cc3)nn12	-	-	0	-	-	-
CCc1ccc(S(=O)(=O)c2nnn3c2nc(NCCc2ccccc2)c2sccc23)cc1	-	-	0	-	-	-
C/C(=N\Nc1nc2ccccc2[nH]1)c1ccc2c(c1)OCO2	20.6µM	?	0	?	0	0
COc1cc(NC(=O)CCc2c(C)nc3c(-c4ccc(F)cc4)c(C)nn3c2C)cc(OC)c1OC	-	-	0	0	0	-
COC(=O)CCC(=O)Nc1cc(S(=O)(=O)Nc2ccc(Cl)cc2)ccc1N1CCOCC1	-	0	0	0	0	0
